# High-throughput results as filed in PubChem BioAssay.
# The list is not random: actives were taken first. Their share in the collection is about 19%.
# HT1080 IDH1KD tx = qHTS for induction of synthetic lethality in tumor cells producing 2HG: qHTS for the HT-1080-IDH1KD cell line; HT-1080 IDH1 knockdown viability, ATP luminescence, 48 h; Potency, µM (doses to about 46.1 µM), for the others: top-dose activity, negative = toxicity, actives largely listed as cytotoxic; 2% of 360,000 active;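 also: potency is read from the fitted curve at half-maximal effect; 0% = DMSO wells and -100% = cell-free medium wells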
#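 Assay cells: HT-1080 with IDH1 knockdown, 750 per well, RPMI/5% FBS. Exposure: 48 h at 37 °C following 2 h pre-incubation. Read: CellTiter-Glo luminescence; fitted concentration-response, curve class assigned.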
# IL1B secr inh = qHTS for Inhibitors of Inflammasome Signaling: IL-1-beta AlphaLISA Primary Screen. THP-1 LPS/ATP IL-1B secretion, AlphaLISA, 16 h; hits give low values. activity change, % at 57.5 µM. 4.7% of 360,000 active. AID 743279, 2014; in the data active = activity change below about -50%; inconclusive = mostly about -30% to -49%
#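 Secreted IL-1B measured by AlphaLISA bead assay after 16 h compound exposure of THP-1 cells; compounds (final up to 57.5 uM) added 1 h before LPS (250 ng/mL) and ATP (1.25 mM) stimulation; lower signal means less secretion.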
# DT40 TDP1 CPT = qHTS for Inhibitors of human tyrosyl-DNA phosphodiesterase 1 (TDP1): qHTS in cells in presence of CPT. chicken DT40 Tdp1-/-;hTDP1 cells + 20 nM CPT, ATP luminescence, 48 h. Potency, µM (top dose mostly 46.2 µM), for the others: at the top dose activity change, negative = growth inhibition, hits mostly inhibitors. 12% of 420,000 active; also: potency is read from the fitted curve at half-maximal effect; nearly all actives have a fitted effect of over 55% in size
#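 Cell growth measured by CellTiter-Glo luminescence after a minimum 48 h, 37 C compound exposure with 20 nM CPT in Tdp1-knockout DT40 cells stably expressing hTDP1, seeded 400/well; qHTS titration format.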
# HT1080NT lethal = qHTS for induction of synthetic lethality in tumor cells producing 2HG: qHTS for the HT-1080-NT fibrosarcoma cell line; HT-1080-NT fibrosarcoma viability, CellTiter-Glo ATP luminescence, 48 h; 1.6% of 360,000 active; Potency, µM (top dose mostly 46.1 µM), without a hit: at the highest dose activity, negative = less viability, most hits filed as cytotoxic;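 also: NT is the 2HG producing partner of a matched IDH1 knockdown line; potency is read from the fitted curve at half-maximal effect; 0% = DMSO-treated cells and -100% = media-only wells without cells; nearly all actives have a fitted effect of over 55% in size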
#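 Toxicity toward the 2HG-producing NT line was scored as %Activity, normalised to DMSO and no-cell wells, from CellTiter-Glo luminescence after 48 hours' treatment.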
# DT40 TDP1 no CPT = qHTS for Inhibitors of human tyrosyl-DNA phosphodiesterase 1 (TDP1): qHTS in cells in absence of CPT; DT40 Tdp1-/- hTDP1 cells, no CPT, ATP luminescence, 48 h; Potency, µM (titrated, usually from 46.2 µM), without a hit: at the top dose activity change, negative = growth inhibition, actives largely listed as inhibitors; 15% of 420,000 active; also: potency is read from the fitted curve at half-maximal effect; nearly all actives have a fitted effect of over 55% in size
#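 A cellular qHTS used chicken DT40 cells lacking endogenous Tdp1 but carrying stably transfected human TDP1. Compounds were applied without camptothecin, and cell growth kinetics were judged by ATP-dependent luminescence after ≥48 hr.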
# The depositor's hits bear a star; i = inactive; ? = inconclusive; . = no result given; [ ] = another dose, or the depositor's remark. Unless noted, calls follow the shape of the dose curve; as a rule, active = well fitted curve in the direction sought with a large enough effect; inconclusive = small, poorly fitted or top-dose-only effect, or another doubt; inactive = no such curve, though single readings can be large; an effect the other way counts as inactive or inconclusive. Unless noted, % is scaled to controls: 0 for no effect and ±100 for the full control effect.
SMILES,HT1080 IDH1KD tx,IL1B secr inh,DT40 TDP1 CPT,HT1080NT lethal,DT40 TDP1 no CPT
Cc1cc(OC(=O)c2cccc(Br)c2)c([N+](=O)[O-])c(=O)[nH]1,5%,29,-2%,2%,-10%
CCOc1ccccc1OCCCC(=O)Nc1cc(S(=O)(=O)N2CCCCC2)ccc1C,2%,11,?,-2%,?
CC(=O)N1CCCc2cc(S(=O)(=O)CCC(=O)N3CCN(c4cccc(C)c4)C(C)C3)ccc21 (configuration not stated),1%,4,21µM*,-4%,?
O=C(NNc1ccccc1)Nc1ccccc1F,-5%,-3,?,-8%,7.3µM*
Cc1c(C(=O)Nc2ccccc2)sc2nc(-c3cc4ccccc4oc3=O)[nH]c(=O)c12,.,.,-4%,.,-24%
COc1ccc(Cl)cc1NC(=O)CSc1c2c(nc3ccccc13)CCC2,.,.,21µM*,.,16µM*
c1ccc2c(c1)ncc1cccn12,-20%,20,-2%,1%,-6%
Nc1nc(/C=C/c2ccc(F)cc2)nc(-c2ccccc2O)n1,0%,20,?,-13%,-29%
CSC1=N/C(=C\c2cccc(Cl)c2)C(=O)N1N(C)C,18%,5,?,16%,21µM*
Cc1cc(O)c(C(=O)/C=C/c2ccccc2Br)c(=O)o1,-12%,-77*,?,-12%,?
O=S(=O)(Nc1ccc(S(=O)(=O)N2CCCCC2)cc1)c1ccc(Br)s1,-23%,53,-9%,?,?
CC1(COS(N)(=O)=O)CCCCC1,5%,74,0.46µM*,10%,-19%
O=C(Nc1ccc(F)cc1)C1CCN(S(=O)(=O)c2cccc3nonc23)CC1,-1%,13,-3%,-8%,-17%
CO[C@H]1C=CO[C@@]2(C)Oc3c(C)c(O)c4c(O)c(c(/C=N/N5CCN(C6CCCC6)CC5)c(O)c4c3C2=O)NC(=O)/C(C)=C\C=C[C@H](C)[C@H](O)[C@@H](C)[C@@H](O)[C@@H](C)[C@H](OC(C)=O)[C@@H]1C,.,.,4.7µM*,.,2.7µM*
Cc1ccc2[nH]c(=O)c(CN(Cc3cccs3)Cc3nnnn3Cc3ccco3)cc2c1,.,.,?,.,18µM*
CC1CCN(S(=O)(=O)c2ccc(C(=O)Nc3ncccc3O)cc2)CC1,-2%,i,?,0%,15µM*
O=S(=O)(NCCS(=O)(=O)N1CCN(c2cccc(Cl)c2)CC1)c1ccc(F)cc1,.,.,-51%,.,21µM*
CCN1C(=NCc2ccc(OC)cc2)N[C@@H](c2ccccc2)C(C(=O)OC)=C1C,-6%,-24,?,1%,?
CCCSc1ncc(Cl)c(C(=O)Nc2scc(-c3ccc(C)cc3)c2C(=O)OCC)n1,.,.,3%,.,0%
CCOc1ccc2ccccc2c1CNCCCN1CCOCC1,-11%,-25,-4%,-12%,?
O=C(CCc1ccccc1)NC1(Cc2ccccc2)CCN(CCCc2ccccc2)C1=O (configuration not stated),?,-15,16µM*,?,8.2µM*
CCCCn1nnnc1C(c1ccccc1)N1CCN(c2ccc(C)cc2)CC1 (configuration not stated),-25%,-27,?,-21%,18µM*
CC(C)c1ccc(/C=C/C(=O)NC(=S)Nc2ccc(CN3CCOCC3)cc2)cc1,?,-65*,9.2µM*,?,18µM*
COC(=O)c1ccc(/C=C/C(=O)c2ccc(OC)cc2)cc1,?,?,?,6%,16µM*
O=C(COc1ccc(S(=O)(=O)N2CCOCC2)cc1)NCCN1CCOCC1,20%,13,4%,0%,7%
SMILES,HT1080 IDH1KD tx,IL1B secr inh,DT40 TDP1 CPT,HT1080NT lethal,DT40 TDP1 no CPT
Cc1cc(C)cc(OCc2nc3ncc(Br)cc3[nH]2)c1,?,41,2.3µM*,?,2.3µM*
Nc1cc(N)nc(SCC(=O)Nc2ccc3c(c2)OCO3)n1,12%,-1,2%,-8%,-2%
NCCNC(=O)c1ccc(Cl)cn1,.,.,-4%,.,-12%
Cc1ccc(C(=O)NCCN2C3=NC[C@H](C)N3C[C@H]2Cc2ccc(O)cc2)cc1Br,1%,-20,21µM*,-1%,21µM*
O=C(COC(=O)C1=COCCO1)NC1CCCCC1,-7%,11,?,2%,-7%
C/C(=N/NC(=O)c1ccco1)c1cccnc1,-4%,22,-8%,2%,-22%
CCCN1CCN(CC(=O)Nc2nnc(CC)s2)CC1,-4%,6,-1%,-6%,4%
CC1(Cc2ccc(Cl)cc2)C(=O)Nc2c(Cl)cccc21 (configuration not stated),10%,38,-20%,?,?
Cc1ccnc(NS(=O)(=O)c2cnc(Cl)c(Br)c2)c1,20%,-92*,-24%,17%,-17%
CCOc1ccccc1Nc1nnc(-c2cc3cc(OC)ccc3oc2=O)s1,.,.,8.2µM*,.,7.3µM*
Cc1cc(-c2csc(NC(=O)c3ccc(S(=O)(=O)N(C)C)cc3)n2)c(C)n1-c1ccccc1,-2%,7,?,0%,18µM*
COc1ccc(C2=C(C)C(=O)N(Cc3ccc(C(=O)NCc4ccc(C)cc4)cc3)S2(=O)=O)cc1,.,.,-13%,.,-6%
Cc1ccc(C)c(Cn2c(O)c(N=NC(=S)Nc3ccccc3F)c3ccccc32)c1,8%,-8,5.2µM*,1%,2.9µM*
COc1ccc(-c2oc3c(c2-c2cnc(OC)nc2)C(O)CC3)cc1 (configuration not stated),-1%,-11,?,15%,?
c1ccc(CNCCCNCCCCNCCCNCc2ccccc2)cc1,5.2µM*,-110*,?,?,21µM*
